Test results from PubChem BioAssay AID1117284 (Broad Institute, 2014).
Potency and affinity values are given separately. Activity calls are given as the source filed them.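 Rule for the calls: active = viability signal drop whose fitted half-maximal concentration is at most twice the top valid dose; inconclusive = flat partial drop or unreliable curve fit; inactive = the rest.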

Assay: A549 cell cytotoxicity, dose response, CellTiter-Glo luminescence, dry powder, set 17 (AID 1117284)
Conditions: A549 viability, CellTiter-Glo ATP luminescence, 72 h; series mostly up to 26 µM; activity change, negative = cytotoxic: at the top concentration

| Structure (SMILES) | activity change, negative = cytotoxic |
| --- | --- |
| C[C@@H](O)C#Cc1ccc2c(c1)O[C@@H](CN(C)Cc1ccncc1)[C@@H](C)CN([C@@H](C)CO)S2(=O)=O | 24.1% (inactive) |
| CNC[C@@H]1Oc2cc(Br)ccc2S(=O)(=O)N([C@@H](C)CO)C[C@@H]1C | 11.6% (inactive) |
| C[C@@H](O)C#Cc1ccc2c(c1)O[C@@H](CN(C)S(=O)(=O)c1ccc(-c3ccccc3)cc1)[C@@H](C)CN([C@@H](C)CO)S2(=O)=O | 15.3% (inactive) |
| C[C@H]1CN([C@@H](C)CO)S(=O)(=O)c2ccc(Br)cc2O[C@H]1CN(C)Cc1ccc(-c2ccccc2)cc1 | 3.58% (inactive) |
| C[C@H](CO)N1C[C@H](C)[C@H](CN(C)Cc2ccc(-c3ccccc3)cc2)Oc2cc(C#C[C@@H](C)O)ccc2S1(=O)=O | 16.2% (inactive) |
| C[C@@H](O)C#Cc1ccc2c(c1)O[C@@H](CN(C)Cc1cccnc1)[C@@H](C)CN([C@@H](C)CO)S2(=O)=O | 8.93% (inactive) |
| CO[C@H]1CN(C)C(=O)c2ccc(NC(=O)c3ccc(F)cc3)cc2OC[C@H](C)N(C(=O)c2ccc(F)cc2)C[C@@H]1C | 18.3% (inactive) |
| C[C@@H](O)C#Cc1ccc2c(c1)O[C@@H](CN(C)C(=O)c1ccc(-c3ccccc3)cc1)[C@@H](C)CN([C@@H](C)CO)S2(=O)=O | 22.5% (inactive) |
